The campaign covered roughly 52,000 compounds. About 4,300 (8.3%) were called active. Rule as the data show it: active = survival mostly below about 52% (no sharp cut-off); inactive = mostly above about 56%. The list comes from a sample in which actives are over-represented; it also holds similar structures and randomly drawn compounds.

This test has as its system DeltatarO mutant. The test is described as follows: growth inhibition of S. aureus wild type versus tarO mutant, primary screen, teichoic acid synthesis inhibitors, RN4220, OD600 (AID 463173). Particulars: OD600, 18 h, active compounds read low, screened at 18.75 µg/mL (by protocol).
As to `O=C(/C=C/c1ccccc1)N1CCCC1=O`, the survival was 94% (inactive).
Under `N#CCNC(=O)c1cccc(I)c1` stands 89% (inactive).
For `Cc1ccc(C(=O)Nc2ccc(S(=O)(=O)N3CCC(c4nc5ccccc5s4)CC3)cc2)cc1`, the survival is 61% (inactive).
Under `Cc1ccc(C)c(N2CCN(S(=O)(=O)c3ccc(F)c(C(=O)Nc4ccc(Cl)cc4Cl)c3)CC2)c1` stands 96% (inactive).
On to `CCOCCCN1C(=O)CN(C2CCCCCC2)C(=O)C1c1ccc(OCC)c(OC)c1` (centres undefined), for which the survival was 122% (inactive).
With `Cc1ccc2nc(COc3ccccc3NC(=O)c3ccc(F)cc3)cc(=O)n2c1`, the survival was 20% (active).
For the compound `O=C(COc1ccccc1[N+](=O)[O-])Nc1ccc(-c2nc3ccccc3s2)cc1`, the survival is 63% (inactive).
Under `Cc1ccc2oc(-c3cccc(NC(=O)c4sc5c([N+](=O)[O-])cccc5c4Cl)c3)nc2c1` stands 67% (inactive); under `COc1ccc(Nc2nc(N)nc(CSc3nc4cc(OC)ccc4s3)n2)cc1`, 41% (active).
`O=C1C2=C(Nc3ccccc3SC2c2ccc(C(F)(F)F)cc2)c2ccccc21` (centres undefined): the survival is 16% (active).
Regarding `O=C(Nc1ccc2c(c1)oc1ccccc12)c1cccs1`, the survival is 69% (inactive).
As to `COc1cc(C)ccc1OCCSc1nnc(-c2cccs2)o1`, the survival was 40% (active).
`COc1ccccc1NC(=O)Cn1c(=O)n(-c2ccc(C)cc2)c(=O)c2ccc(C(=O)NCc3ccco3)cc21`: the survival was 79% (inactive).
`COc1cccc(CNC(=O)Cn2c(=O)c3cccn3c3ccc(F)cc32)c1OC`: the survival was 103% (inactive).
Consider `COc1cc(C(=O)NCC(c2cccs2)S(=O)(=O)c2ccc(F)cc2)cc(OC)c1OC` (centres undefined), for which the survival is 104% (inactive).
Take `Oc1c(C(c2ccccc2F)N2CCN(c3ccccc3F)CC2)sc2nc(-c3ccco3)nn12` (centres undefined): the survival is 87% (inactive).
Consider `COc1ccc(-c2cc(C(F)(F)F)nc(-n3nc(C(F)(F)F)cc3C)n2)cc1`, for which the survival was 16% (active).
Turning to `CCCSc1ncc(Cl)c(C(=O)Nc2c(C(=O)Nc3ccc(C)cc3)oc3ccccc23)n1`, the survival is 62% (inactive).
`O=C(NCc1ccc(Cl)cc1)NCc1noc2ccccc12`: the survival was 41% (inactive).
Turning to `CC1CCc2c(sc3nnn(Cc4cccc(C(=O)OC(C)C)c4)c(=O)c23)C1` (centres undefined), the survival is 78% (inactive).
For the compound `COc1ccccc1N1CCN(S(=O)(=O)c2ccc(S(=O)(=O)NC3CCCC3)cc2)CC1`, the survival was 55% (active).
Turning to `Cc1ccccc1C(=O)Nc1cccc(OCc2cc(=O)n3c(C)csc3n2)c1`, the survival is 96% (inactive).
Under `O=C(O)CCc1ccc(-c2ccccc2)n1-c1ccc(C(=O)O)cc1` stands 131% (inactive).
`CCOC(=O)c1ccc(N2C(=O)c3n[nH]c(-c4cccs4)c3C2c2cccc(O)c2)cc1` (centres undefined): the survival is -5% (active).
On to `COc1ccc(-c2cc(C(F)(F)F)n3nc(-c4ccc(Cl)cc4)cc3n2)cc1OC`, for which the survival was 48% (inactive).
For `Cc1ccc(CNC(=O)c2ccc3c(c2)N(Cc2cccc(C)c2)C(=O)CS3)cc1`, the survival is 46% (active).
`COc1ccc(-c2nc3sc(CCNC(=O)C(=O)Nc4ccc(OC)c(OC)c4)c(C)n3n2)cc1`: the survival was 84% (inactive).
In the case of `CC1=C(C(=O)NCc2cccc(F)c2)C2(CCCCC2)OC1=O`, the survival is 37% (active).
Consider `CC(C)CCNC(=O)C1CCN(C(=O)N2CCOc3ccc(Cl)cc32)CC1`, for which the survival is 52% (inactive).
Turning to `CCc1nn(CC(=O)Nc2ccc(N(CC)CC)cc2C)c(=O)c2cc3sccc3n12`, the survival is 77% (inactive).
In the case of `COc1ccc(C(=O)OCc2cc(=O)n3nc(-c4cccs4)sc3n2)cc1`, the survival is 60% (inactive).
For the compound `O=C(NCC1CCCO1)C1CC(c2ccccc2O)=NO1` (centres undefined), the survival is 91% (inactive).
Consider `CCOc1cccc(C2Oc3nc(SC)nnc3-c3ccccc3N2C(C)=O)c1OC` (centres undefined), for which the survival was 59% (inactive).
`CCc1nc2ccccc2n1CCO`: the survival was 77% (inactive).
For the compound `COc1cccc(C(=O)NCC(=O)OCc2cc(=O)n3nc(C)sc3n2)c1`, the survival was 116% (inactive).
For the compound `CCOc1ccc(CNC(=O)c2ccc3c(c2)nc2n3CCOC2)cc1OC`, the survival was 6% (active).
Under `CC1=C(C(=O)Nc2ccc(Cl)cc2)C(CC(C)C)n2nc(SCc3ccccc3C)nc2N1` (centres undefined) stands 127% (inactive).
Under `CCCN(CCC)CCCNC(=O)c1sc2nc3n(c(=O)c2c1C)CCC3` stands 79% (inactive); under `CC1CCCN(S(=O)(=O)c2ccc3c(c2)CCN3C(=O)CCC(=O)O)C1` (centres undefined), 96% (inactive).
For the compound `O=C(CSc1nc2c([nH]c3ccccc32)c(=O)n1-c1ccccc1)Nc1ccccc1F`, the survival is 96% (inactive).
Under `COc1ccc(N2CCN(CCCNC(=O)c3ccc4nc(Cc5ccccc5)oc4c3)CC2)cc1` stands 93% (inactive); under `Cc1ccc(Cl)cc1N1CCN(C(=O)CCCn2c(=O)[nH]c3ccc(Br)cc3c2=O)CC1`, 29% (active); under `Cc1ccc(C)c(NC(=O)Nc2csc3c2CCCC3)c1`, 75% (inactive).
As for `CCC(C)NC(=O)C1CCN(C(=O)c2ccc(-n3ccc4ccccc43)s2)CC1` (centres undefined), the survival was 81% (inactive).
With `Cc1ccc2occ(CC(=O)Nc3nnc(C(C)C)s3)c2c1`, the survival was 70% (inactive).
With `Cc1ccc(NC(=O)Cn2c(=O)n(CCCCC(=O)NCc3ccccc3Cl)c(=O)c3ccccc32)cc1`, the survival was 83% (inactive).
As to `COC(=O)c1ccc(C=Nc2ccc(O)c(-c3nc4ccccc4o3)c2)cc1`, the survival is 93% (inactive).
Under `Cc1ccc(C)c(NC(=O)C(Cc2ccccc2)n2cccc2)c1` (centres undefined) stands 107% (inactive); under `CCc1ccc(NC(=O)CSc2nc(-c3ccccc3)c(C#N)c(=O)[nH]2)cc1`, 78% (inactive).
Consider `COc1ccc(NC(=O)CCNS(=O)(=O)c2cccc3nonc23)c(OC)c1`, for which the survival is 50% (active).
With `COc1cccc(Cn2c(SCC(=O)N(C)c3ccccc3)nc3ccccc32)c1`, the survival was -4% (active).
Consider `Cc1ccc(C)c(N2CCN(C(=O)c3ccc4c(c3)c(C)c(C)n4C)CC2)c1`, for which the survival was 73% (inactive).
`COc1ccc(N(CC(=O)Nc2cc(Cl)ccc2C)S(=O)(=O)c2c(C)noc2C)cc1`: the survival is 51% (inactive).
In the case of `COc1ccc(CNC(=O)C2(c3cccs3)CCOCC2)cc1` it was 72% (inactive).
Consider `CC1CCN(c2nn3c(=O)c(C(=O)NCCc4ccccc4)cnc3s2)CC1`, for which the survival is 95% (inactive).
On to `CCN1CCC(N(Cc2ccc3c(c2)OCO3)C(=O)Nc2cccc(C)c2C)CC1`, for which the survival is 94% (inactive).
Under `CC(=O)c1cccc(NC(=O)c2cc3nc(-c4ccc(Br)cc4)cc(C(F)(F)F)n3n2)c1` stands 49% (inactive).
As to `COc1ccccc1-c1noc(-c2ccc(N(C)Cc3ccccc3)c([N+](=O)[O-])c2)n1`, the survival was 36% (active).
With `Cc1cccn2c(=O)c(C(=O)N3CCN(c4ccccc4)CC3)cnc12`, the survival is 49% (inactive).

The values are drawn from PubChem BioAssay AID463173 (ICCB-Longwood Screening Facility, Harvard Medical School, 2010).
